According to ChEMBL document CHEMBL3988442, “University of Dundee, Small-Polar-MMV Screening Library” (2021):
Screen size: about 66,000 compounds; about 960 (1.5%) showed an effect of 50% or more. Shown is part of a subset that was picked to be rich in strong results.

Tested on: Trypanosoma brucei
Assay: Trypanosoma brucei 72 hour study
Type: functional, organism-based
Set-up: scale not given: in the data most compounds retested in dose-response had high values

Cl.c1cnc2c(c1)cc(C1CCOCC1)n2CCN1CCOCC1
Percent Effect (30.3 µM, […]): 3.621%

Cc1cccc2c1cnn2CCCNC(=O)C1CC1
Percent Effect (30.3 µM, […]): -16.1%

CNc1ncc2c(n1)CN(C1CCCC1)C2=O
Percent Effect (30.3 µM, […]): -26.22%

Cl.Cl.O=C([C@H]1CCCN1)N1CC2(CCNCC2)c2cc(Cl)ccc21
Percent Effect (30.3 µM, […]): 11.24%

CCc1ccc(-c2cc(C(F)(F)F)nc(N3CCC(N)CC3)n2)cc1
Percent Effect (30.3 µM, […]): 100.3%

COc1cccc([C@@]2(O)CC[C@@H]3CN(C(=O)c4ccn(C)n4)C[C@@H]32)c1
Percent Effect (30.3 µM, […]): 1.75%

O=C(O)C(F)(F)F.O=C1COC2(CCN(Cc3ccoc3)CC2)CN1c1ccccc1
Percent Effect (30 µM, 30.03 µM): -9.648%

O=C(O)C(F)(F)F.O=C(O)C(F)(F)F.O=C(c1ccncc1)N1CC2(CCNCC2)c2cc(Cl)ccc21
Percent Effect (30.3 µM, […]): -51.23%

COc1ccc(-c2cc(CN)nc3ccnn23)cc1.Cl
Percent Effect (30.3 µM, […]): -10.95%

Cn1cnnc1S(=O)(=O)C1CCN(S(=O)(=O)c2ccc(F)c(Cl)c2)CC1
Percent Effect (30 µM, 30.03 µM): 73.39%

c1cc(N2CCC(CN3CCOCC3)CC2)c2sccc2n1
Percent Effect (30 µM, 30.03 µM): -9.098%

COc1ccccc1CC1CCCN(CCN2CCOC2=O)C1 (stereo not drawn)
Percent Effect (30.3 µM, […]): 99.68%

Cc1ccc(-c2nc(CNS(=O)(=O)N(C)C)[nH]c2-c2ccccn2)cc1
Percent Effect (30 µM, 30.03 µM): -19.21%

Fc1cccc(N2CCCC3(CN(Cc4ccccn4)CCO3)C2)c1.O=C(O)C(F)(F)F.O=C(O)C(F)(F)F.O=C(O)C(F)(F)F (stereo not drawn)
Percent Effect (30.3 µM, […]): 1.036%

O[C@@H]1CN(CC2=Cc3cc(Cl)ccc3OC2)CC[C@H]1N1CCCCCC1
Percent Effect (30.3 µM, […]): 78.41%

Cc1nc(-c2ccccc2)sc1C(=O)N(C1CC1)C1CC(=O)NC1=O (stereo not drawn)
Percent Effect (30 µM, 30.03 µM): 37.33%

O=C(NCC1CCCN(Cc2cccc3nonc23)C1)c1ccc[nH]1 (stereo not drawn)
Percent Effect (30 µM, 30.03 µM): -46.2%

COc1ccc2c(ccn2CCCN)c1.O=C(O)C(=O)O
Percent Effect (30 µM, 30.03 µM): 0.08661%

CC1(C)CC(N(Cc2cccnc2)Cc2cccc(F)c2)CC(C)(C)N1.O=C(O)CC(O)(CC(=O)O)C(=O)O
Percent Effect (30.3 µM, […]): 92.81%

CC1(C)CC(N(Cc2ccncc2)Cc2cccnc2)CC(C)(C)N1.O=C(O)CC(O)(CC(=O)O)C(=O)O
Percent Effect (30.3 µM, […]): 3.133%

C1CC(N2Cc3nnn(CC4CC4)c3C(COCC3CC3)C2)C1.O=C(O)C(F)(F)F (stereo not drawn)
Percent Effect (30.3 µM, […]): -49.13%

CC(=O)NC1CCN(c2ccnc(C3CCNCC3)c2)CC1.O=C(O)C(F)(F)F
Percent Effect (30.3 µM, […]): -10.98%

CCN(Cc1nc2c(cnn2C)c(=O)[nH]1)c1cc(C)cc(C)c1
Percent Effect (10 µM): -28.14%
Percent Effect (30.3 µM, […]): -21.13%

N#Cc1ccc(N2CCCC3(CCN(c4cncnc4)C3=O)C2)nc1.O=C(O)C(F)(F)F (stereo not drawn)
Percent Effect (30.3 µM, […]): -13.65%

Cl.O=C(Nc1cc(C(F)(F)F)c[nH]c1=O)C1CCCCN1 (stereo not drawn)
Percent Effect (30 µM, 30.03 µM): 4.306%

Cc1ccccc1CC(=O)NCCNc1nccc(C(F)(F)F)n1
Percent Effect (30 µM, 30.03 µM): -20.25%

CNc1ccnc(NCC(=O)Nc2cc(C)ccc2OC)n1
Percent Effect (30 µM, 30.03 µM): 42.18%

COc1ccccc1NC(=O)CCNC(=O)c1ccoc1
Percent Effect (30 µM, 30.03 µM): -15.64%

CNc1ccnc(NCCC(=O)Nc2ccccc2OC)n1
Percent Effect (30 µM, 30.03 µM): 54.56%

CNc1ccnc(NCCC(=O)Nc2ccccc2C)n1
Percent Effect (30 µM, 30.03 µM): 51.25%

Cc1ccccc1NC(=O)CCNC(=O)c1ccoc1
Percent Effect (30 µM, 30.03 µM): -20.37%

CN(C)C(=O)[C@H]1C[C@H]2[C@H](CCN2Cc2ccc3c(c2)OCO3)O1.O=C(O)C(F)(F)F
Percent Effect (30 µM, 30.03 µM): 17.59%

Cl.N#Cc1ccc(CNCC2(c3ccccc3)CCOCC2)cc1
Percent Effect (30.3 µM, […]): 24.88%

Cc1cccc(C(=O)N2CC[C@]3(C[C@H](OCc4ccccn4)CO3)C2)c1.O=C(O)C(F)(F)F
Percent Effect (30.3 µM, […]): -74.39%

O=C(NCc1ccccn1)[C@]12COC[C@H]1CN(Cc1ccccc1F)C2.O=C(O)C(F)(F)F.O=C(O)C(F)(F)F
Percent Effect (30.3 µM, […]): -30.47%

Cc1nc(CN2CC3(CCN(c4ncccn4)C3)CC2=O)cs1.O=C(O)C(F)(F)F (stereo not drawn)
Percent Effect (30 µM, 30.03 µM): -28.21%

COCCNC(=O)CCn1ncc2c(Cl)cccc21
Percent Effect (30.3 µM, […]): -10.63%

CN1CCN(c2ccccc2NC(=O)NCCc2ccc(O)cc2)CC1
Percent Effect (30.3 µM, […]): 8.397%

CN1CCN(c2ccccc2NC(=O)NCC[S+](C)[O-])CC1 (stereo not drawn)
Percent Effect (30.3 µM, […]): 11.12%

CN1CCN(c2ccccc2NC(=O)NCCc2ccccc2)CC1
Percent Effect (30.3 µM, […]): 100.1%

O=C(O)C(F)(F)F.O=C1[C@@H]2CCN(Cc3ccoc3)C[C@@H]2OCCN1c1ccccc1
Percent Effect (30 µM, 30.03 µM): 19.86%

O=C1CCCN1Cc1nnc(SCc2ccc3c(c2)CCC3)o1
Percent Effect (30 µM, 30.03 µM): 47.68%

CC(C)Oc1ccc(CSc2nnc(CN3CCCC3=O)o2)cc1
Percent Effect (30 µM, 30.03 µM): 72.7%

CC(C)c1cccc(CSc2nnc(CN3CCCC3=O)o2)n1
Percent Effect (30 µM, 30.03 µM): -4.842%

O=C(Cc1ccccn1)N1CC[C@]2(C[C@@H](Oc3ncccc3F)CO2)C1.O=C(O)C(F)(F)F.O=C(O)C(F)(F)F
Percent Effect (30 µM, 30.03 µM): -12.46%

CN(CCCn1cnc2c(N)ncnc21)Cc1ccccc1
Percent Effect (30 µM, 30.03 µM): -6.688%

CNC(=O)c1cc2c(nc1N(C)C)CCN(c1ncc(F)cn1)CC2.O=C(O)C(F)(F)F
Percent Effect (30.3 µM, […]): -8.544%
